Assay [1] in a line: cAMP Responsive Elements (CRE) small molecule antagonists, cell-based qHTS assay: qHTS cell viability counter screen (AID 2060913). Note: nearly all actives have a fitted effect of over 40% in size. The note with it: CRE-bla HEK293T viability, CellTiter-Glo luminescence, 5 h; series mostly up to 92.4 µM. In a few lines: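 Cytotoxicity counter screen multiplexed with the CRE-bla antagonist read: HEK293T cells in DMEM with dialyzed FBS and 25 mM HEPES were treated 3 hrs under 0.25 uM final NKH477, then viability measured by CellTiter-Glo luminescence.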
In general terms: Quantitative high-throughput screening tests each substance at several concentrations.

Assay [2] can be described thus: cAMP Responsive Elements (CRE) small molecule agonists, cell-based qHTS assay: qHTS cell viability counter screen (AID 2060914). Note: nearly all actives have a fitted effect of over 50% in size. The note with it: CRE-bla HEK293T viability, CellTiter-Glo luminescence, 5 h; series mostly up to 92.4 µM. The gist of the method:
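Luminescence read-out (CellTiter-Glo, 30 min RT) of ATP-based viability in CRE-bla HEK 293T cells, run in the same wells as the β-lactamase reporter assay after 3 h compound treatment at 37 °C.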

Results filed as inconclusive are left out. A number with no mark means an inactive call. The source made the active and inactive calls. Calls come from the whole dose curve; as a rule, active = well fitted cell-killing curve with a large enough effect in the repeat runs; inconclusive = weak or mixed curves, or effect the other way; inactive = flat fitted curve, though single readings scatter.
% is set by controls: 0 for no effect and ±100 for the full control effect.

With `Cn1cc(C(=O)[C@@H]2CCc3nc[nH]c3C2)c2ccccc21`, the Potency result in assay [1] and in assay [2] was “inactive” each time.

On to `C/C=C(\C)C(C)=O`, for which the Potency result in assay [1] and in assay [2] was “inactive” each time.

On to `CCc1cccc(N(C)C(N)=Nc2cccc3ccccc23)c1`, for which the Potency result in assay [1] and in assay [2] was “inactive” each time.

`NCc1cccc(CN)c1`: the Potency result in assay [1] and in assay [2] was “inactive” throughout.

For the molecule `CC(C)(C)CC(=O)OCC(=O)[C@@]1(O)CC[C@H]2[C@@H]3CCC4=CC(=O)C=C[C@]4(C)[C@H]3[C@@H](O)C[C@@]21C`, the Potency entry in assay [1] and in assay [2] was “inactive” each time.

In the case of `c1ccc(CNc2ncnc3nc[nH]c23)cc1`, the Potency result in assay [1] and in assay [2] was “inactive” throughout.

On to `Fc1ccc(C(c2ccc(F)cc2)N2CCNCC2)cc1`, for which the Potency entry in assay [1] and in assay [2] was “inactive” throughout.

Consider `O=C(O)c1cc(Cl)cc(Cl)c1`, for which the Potency entry in assay [1] and in assay [2] was “inactive” throughout.

In the case of `O=S(=O)(Cl)c1c(Cl)cccc1Cl`, the Potency entry in assay [1] and in assay [2] was “inactive” each time.

In the case of `CCCc1nc(C)c2c(=O)[nH]c(-c3cc(S(=O)(=O)N4CCN(CC)CC4)ccc3OCC)nn12`, the Potency result in assay [1] and in assay [2] was “inactive” each time.

Turning to `Nc1ccc(S(=O)(=O)O)cc1`, the Potency result in assay [1] and in assay [2] was “inactive” in each case.

`CC(C)(O)CCC(C)(C)O`: the Potency entry in assay [1] and in assay [2] was “inactive” throughout.

As for `CC(=O)CCc1ccc(O)cc1`, the Potency entry in assay [1] and in assay [2] was “inactive” throughout.

As for `CCCc1ncc(C[n+]2ccccc2C)c(N)n1`, the Potency result in assay [1] and in assay [2] was “inactive” throughout.

In the case of `CCOc1ccc(NC(=O)CC(C)=O)cc1`, the Potency entry in assay [1] and in assay [2] was “inactive” throughout.

Regarding `O=C(O)CN(CCN(CC(=O)O)CC(=O)O)CC(=O)O`, the viability change, negative = cytotoxic in assay [1] is 3.3% [at 3.27 µM]. In assay [2], the activity change, negative = cytotoxicity is -20.1% [at 3.27 µM].

For the molecule `CCNc1nc(NC(C)CC)nc(OC)n1` (centres undefined), the Potency entry in assay [1] and in assay [2] was “inactive” in each case.

Regarding `BrCCOc1ccccc1`, the Potency result in assay [1] and in assay [2] was “inactive” in each case.

With `C#C[C@]1(O)CC[C@H]2[C@@H]3CCC4=CC(=O)CC[C@@H]4[C@H]3CC[C@@]21CC`, the Potency entry in assay [1] and in assay [2] was “inactive” in each case.

`O=C(O)CCCC[C@@H]1SC[C@@H]2NC(=O)N[C@@H]21`: the Potency result in assay [1] and in assay [2] was “inactive” each time.

As to `CC(C)COC(=O)c1ccccc1O`, the Potency result in assay [1] and in assay [2] was “inactive” throughout.

As for `Cc1cc(C)c(O)c(C)c1`, the Potency entry in assay [1] and in assay [2] was “inactive” throughout.

For the molecule `CCCCCCCCCCCC`, the Potency entry in assay [1] and in assay [2] was “inactive” each time.

For `CC(C)(C)c1ccc(C(=O)CCCCl)cc1`, the Potency entry in assay [1] and in assay [2] was “inactive” throughout.

For the molecule `COc1cc(C=C2CCC/C(=C\c3ccc(O)c(OC)c3)C2=O)ccc1O`, the Potency entry in assay [1] and in assay [2] was “inactive” in each case.

As for `CCCCCCCCCCCCCCCCC`, the Potency entry in assay [1] and in assay [2] was “inactive” each time.

For the molecule `CCN(CC)CCOC(=O)C(Cc1cccc2ccccc12)CC1CCCO1` (centres undefined), the Potency result in assay [1] and in assay [2] was “inactive” throughout.

Consider `CN(C)CCN(Cc1cccs1)c1ccccn1`, for which the Potency entry in assay [1] and in assay [2] was “inactive” each time.

For the molecule `O=C(CCCl)NCCc1ccccc1`, the Potency entry in assay [1] and in assay [2] was “inactive” each time.

Consider `O=C(C(=O)c1ccccc1)c1ccccc1`, for which the Potency entry in assay [1] and in assay [2] was “inactive” throughout.

On to `CCC(=O)/C=C/c1ccc(OC)cc1`, for which the Potency result in assay [1] and in assay [2] was “inactive” each time.

Regarding `CCC(C)COC(=O)CC(C)C` (centres undefined), the Potency entry in assay [1] and in assay [2] was “inactive” throughout.

Regarding `CCO[C@H](Cc1ccc(OCCc2ccc(OS(C)(=O)=O)cc2)cc1)C(=O)O`, the Potency entry in assay [1] and in assay [2] was “inactive” throughout.

Consider `O=S(=O)(O)c1cc(O)c2ccc(Nc3ccccc3)cc2c1`, for which the Potency result in assay [1] and in assay [2] was “inactive” in each case.

`O=c1[nH]cnc2nc[nH]c12`: the Potency entry in assay [1] and in assay [2] was “inactive” in each case.

On to `CCC(C)(CCC(C)C)C(=O)[O-].CCC(C)(CCC(C)C)C(=O)[O-].[Zn+2]` (centres undefined), for which the Potency result in assay [1] and in assay [2] was “inactive” each time.

On to `COc1cc2c3cc1Oc1cc(ccc1O)C[C@@H]1c4c(cc(OC)c(O)c4Oc4ccc(cc4)C[C@@H]3N(C)CC2)CC[N+]1(C)C`, for which the Potency entry in assay [1] and in assay [2] was “inactive” each time.

Consider `OCCc1ccccn1`, for which the Potency result in assay [1] and in assay [2] was “inactive” throughout.

`CCCCCCCC/C=C\CCCCCCCC(=O)OC(CO)CO`: the Potency result in assay [1] and in assay [2] was “inactive” each time.

For `COCCOC(=O)C1=C(C)NC(C)=C(C(=O)OC(C)C)C1c1cccc([N+](=O)[O-])c1` (centres undefined), the Potency entry in assay [1] and in assay [2] was “inactive” throughout.

For the molecule `CCCc1ccccc1`, the Potency result in assay [1] and in assay [2] was “inactive” in each case.

On to `C=CCc1ccc(OC)c(OC)c1`, for which the Potency entry in assay [1] and in assay [2] was “inactive” throughout.

As for `CCOC(=O)c1ccc(N)cc1`, the Potency result in assay [1] and in assay [2] was “inactive” throughout.

With `CC1(C)S[C@@H]2[C@H](NC(=O)COc3ccccc3)C(=O)N2[C@H]1C(=O)O`, the Potency entry in assay [1] and in assay [2] was “inactive” in each case.

Regarding `CCCCN(CCN(CCCC)C(=O)N1CCOCC1)C(=O)N1CCOCC1`, the Potency result in assay [1] and in assay [2] was “inactive” in each case.

Turning to `CC1=CC2C3CC(C=C3C)C2C1` (centres undefined), the Potency result in assay [1] and in assay [2] was “inactive” in each case.

Take `CCCCCCCCCCCC(=O)OC`: the Potency result in assay [1] and in assay [2] was “inactive” in each case.

Regarding `OCC1CCC(CO)CC1` (centres undefined), the Potency result in assay [1] and in assay [2] was “inactive” throughout.

For the molecule `COC(=O)CCSCCC(=O)OC`, the Potency result in assay [1] and in assay [2] was “inactive” each time.

For the molecule `CN(C)c1ccc(C2(c3ccc(N(C)C)cc3)OC(=O)c3cc(N(C)C)ccc32)cc1`, the Potency result in assay [1] and in assay [2] was “inactive” in each case.

Turning to `CC(C)OC(=O)OCOP(=O)(CO[C@H](C)Cn1cnc2c(N)ncnc21)OCOC(=O)OC(C)C`, the Potency entry in assay [1] and in assay [2] was “inactive” each time.

Regarding `CN1CCC(Nc2ncc3ncnc(Nc4ccc(F)c(Cl)c4)c3n2)CC1`, the Potency entry in assay [1] and in assay [2] was “inactive” throughout.

For `NCCO`, the Potency result in assay [1] and in assay [2] was “inactive” throughout.

For the molecule `O=C(Cn1ccnc1[N+](=O)[O-])NCc1ccccc1`, the Potency result in assay [1] and in assay [2] was “inactive” in each case.

Turning to `O=C(CCS)OCC(COC(=O)CCS)(COC(=O)CCS)COC(=O)CCS`, the Potency entry in assay [1] and in assay [2] was “inactive” each time.

Regarding `O=S(=O)(O)SSS(=O)(=O)O`, the Potency entry in assay [1] and in assay [2] was “inactive” each time.

On to `COc1cc([C@@H]2c3cc4c(cc3[C@H](O)[C@H]3COC(=O)[C@H]23)OCO4)cc(OC)c1OC`, for which the Potency entry in assay [1] and in assay [2] was “inactive” in each case.

(Values after PubChem BioAssay (Tox21).)
